Assay results as given in the supplement of paper PMC8728848.
The sample as a whole holds a higher share of the strongest signals than the screen did.

What was measured:
Assay in all cases: glycan array binding signal (z-score within array); higher = stronger binding
Details in all cases: glycan notation: IUPAC condensed, linker removed
[1] = molecular target: Neu5Ac(a2-3)Gal(b1-4)[Fuc(a1-3)]GlcNAc(b1-6)[Neu5Ac(a2-3)Gal(b1-3)]GalNAc
Procedure, shortened: (§1)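 From the Consortium for Functional Glycomics database, 3228 arrays were curated, keeping only those whose protein sequence was available. Binding is given as a within-array Z-score averaged across arrays sharing a protein sequence and across linkers. Negative Z-scores can be read as non-binding.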

[2] = molecular target: Neu5Ac(a2-6)Gal
Procedure, shortened: as §1

[3] = molecular target: Neu5Ac(a2-6)Gal(b1-3)GlcNAc(b1-3)[Gal(b1-4)GlcNAc(b1-6)]Gal(b1-4)Glc
Procedure, shortened: as §1

[4] = molecular target: Neu5Ac(a2-6)Gal(b1-4)GlcNAc(b1-2)Man(a1-6)[GlcNAc(b1-2)Man(a1-3)]Man(b1-4)GlcNAc(b1-4)GlcNAc
Procedure, shortened: as §1

[5] = molecular target: Neu5Ac(a2-6)Gal(b1-4)GlcNAc(b1-3)Gal(b1-4)GlcNAc(b1-3)Gal(b1-4)GlcNAc
Procedure, shortened: as §1

[6] = molecular target: Neu5Ac(a2-6)GalNAc(b1-4)GlcNAc
Procedure, shortened: as §1

[7] = molecular target: Neu5Ac(a2-6)GlcNAc(b1-4)GlcNAc
Procedure, shortened: as §1

[8] = molecular target: Neu5Ac(a2-8)Neu5Ac(a2-3)Gal(b1-4)Glc
Procedure, shortened: as §1

[9] = molecular target: Neu5Ac9Ac(a2-6)Gal(b1-4)GlcNAc
Procedure, shortened: as §1

[10] = molecular target: Neu5Gc(a2-3)Gal(b1-4)GlcNAc
Procedure, shortened: as §1

B1: LSectin (Mus musculus), Q8BNX1 (protein)
chain: MNTGEYNKLGSAIEEVSRGQLGRWECYKQRLFFLVLALLVATVLWALILSTLLSSASSKLRVLLSHQDLLRTNASEQKMTLSSLKDDIGACRNCCSVTKAQLQTTLAEFKDIQAKLMEQESILKELQERVTQDLAKASRDRENIRSELFQALEAVKRQNSSCEQCPPSWLPFQGSCYYFSETQATWDTAQSYCGGQGAHLVIVRGLNEQGFLSQHTRGRGYWLGLRAVRHLNKIQGYRWVDGASLNFSHWNSGEPNDSRGHEDCIMMLHSGLWNDAPCTNERDGWICEKRSSCY
B1 was tested, and the “glycan array binding signal (z-score)” value [1] was -0.181, the “glycan array binding signal (z-score)” value [2] was -0.118 and the “glycan array binding signal (z-score)” value [3] was -0.187. For the same binder, the “glycan array binding signal (z-score)” value [4] was 4.19, the “glycan array binding signal (z-score)” value [5] was -0.182 and the “glycan array binding signal (z-score)” value [6] was 3.69. The “glycan array binding signal (z-score)” value [7] was -0.18, the “glycan array binding signal (z-score)” value [8] was -0.158 and the “glycan array binding signal (z-score)” value [9] was -0.16. For the same binder, the “glycan array binding signal (z-score)” value [10] was -0.156.
